Experimental data taken from PubChem BioAssay AID1578 (Sanford-Burnham Center for Chemical Genomics, 2009).
About 3,000 (1%) of roughly 290,000 compounds were called active. Cut-off read from the data, not from the text of the source: active = inhibition mostly above about 36% (no sharp cut-off); inactive = mostly below about 34%. What follows is part of a selection rich in actives, with near analogues and random picks from the rest.

Experiment: NOD1 signaling inhibitors, primary screen, cell-based, luminescence, uHTS (AID 1578);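 note: HEK-293T reporter cells stimulated with the NOD1 agonist gamma-tri-DAP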
Details: NOD1-driven NF-kB luciferase reporter cells, at 4 µM, hits give high values

inhibition, active:
Cc1nc(NCc2ccco2)c2c(C)c(C)sc2n1 97.6%
CN1CCN(c2ccc(-c3ccc4ccccc4n3)cc2)CC1 90.2%
c1ccc(Cc2nnc3sc(C4COc5ccccc5O4)nn23)cc1 (stereo not drawn) 107%
NC(=O)CSc1nc(C23CC4CC(CC(C4)C2)C3)nc2ccccc12 58.4%
O=C(Nc1ccc(F)cc1)Nc1cc(OCC(F)(F)F)cc(OCC(F)(F)F)c1 84.5%
COc1cc(-c2cc(C(=O)Nc3cccc(C(C)=O)c3)c3ccccc3n2)cc(OC)c1OC 63.6%
O=C(O)CCCCCCC1C(=O)NC(=O)N1CCC(O)C1CCCCC1 (stereo not drawn) 75.2%
CCc1nc(Nc2ccc(OC)c(OC)c2)c2nnn(Cc3ccccc3Cl)c2n1 58.7%
Cc1ccc2nc(Cl)c3nnnn3c2c1 83.8%

inhibition, inactive:
c1ccc(Nc2nc(-c3cccs3)cs2)nc1 -50.9%
CCc1cccc2c(C(=O)COC(=O)C3=NNC(=O)CC3)c[nH]c12 -12.4%
CCOc1ccc(C(=O)N/N=C(\c2ccccc2)c2ccccn2)cc1 63.3%
CCSC1=C(C#N)C2(CCCCC2)C(C#N)C(=O)N1 (stereo not drawn) -3.2%
O=C(CN1CCCCC1)Nc1nnc(-c2ccccc2)s1 2.9%
Cc1cc(N)c2ccccc2n1 -45.9%
COc1ccc(NC(=S)NCCc2c[nH]c3ccccc23)c(OC)c1 17.2%
COc1ccc(/C=C/c2c(-c3ccc(OC)cc3)oc3ccc(-c4ccc(OC)cc4)cc23)cc1 -16.5%
CN(NS(=O)(=O)c1ccc(Cl)cc1)c1nc(C(F)(F)F)nc2ccccc12 26%
CCN(CC)CCOC(=O)c1ccc(NC(=O)c2ccc(Cl)c(S(=O)(=O)N3CCCCCC3)c2)cc1 13.1%
O=C(O)c1cc(-c2ccco2)nc2ccccc12 -13.5%
Cc1ccc(O)c(NC(=O)CSc2ccc(Cl)cc2)c1 17%
COc1ccc(N2CC(C(=O)N3CCN(C)CC3)CC2=O)cc1 (stereo not drawn) 3.9%
COc1ccc(C(C(=O)NC2CCCCC2)N(C(=O)c2snc(C(N)=O)c2N)c2ccc(OC)cc2OC)cc1 (stereo not drawn) -7.1%
CN1C(=O)/C(=C/c2ccc(C(F)(F)F)cc2)Sc2ccc(C(=O)N3CCN(c4ccccn4)CC3)cc21 17.8%
CCOC(=O)C1=C(N)Oc2cc(O)ccc2C1c1cccc([N+](=O)[O-])c1 (stereo not drawn) 41.2%
O=C(NCCc1ccccc1)C1CCC(=O)N1CCc1ccccc1 (stereo not drawn) 2%
Cc1cc(C)c2c(N)c(C(=O)Nc3nccs3)sc2n1 34.4%
O=C(Nc1ccccc1Br)c1ccccc1-c1ccccc1 -10.7%
CC1=C(C(=O)N(C)C)C(c2cccc(Cl)c2)NC(=O)N1 (stereo not drawn) -23.2%
CC(=O)N/C(=C/c1ccccc1)C(=O)N1CCCCC1 -19.2%
c1ccc(CCNc2ncnc3nc[nH]c23)cc1 16.7%
O=C(Cc1c[nH]c2ccccc12)Nc1ccc(N2CCOCC2)cc1 -30.3%
Cn1cc([N+](=O)[O-])c(C(=O)Nc2nccs2)n1 -14.6%
COc1ccc(/C=N/NC(=O)CSc2ccccc2)cc1OC -7.9%
N#CCCn1c(SCC(=O)NCc2ccco2)nc2ccccc21 -13.3%
COc1ccc(C(=O)/C=C/C(=O)N(CC(=O)NC2CCCCC2)Cc2ccccc2)c(O)c1 26%
Nc1ccc(Oc2ccc(Br)cc2)cc1 -35.5%
COc1ccc(-n2cc(CNC3CCOCC3)c(-c3cccc(F)c3)n2)cc1 21.8%
N#C/C(=C\c1ccc(O)c([N+](=O)[O-])c1)C(=O)NCc1ccccc1 -13.6%
CN(Cc1cccnc1)C(=O)c1cc(COc2ccc3c(c2)CCCC3)on1 -46.9%
CC(C)c1ccc(NC2CCCN(C(=O)c3cccc(N4CCNC4=O)c3)C2)cc1 (stereo not drawn) 30.5%
Oc1ccc(N=Nc2c(O)ccc3ccccc23)cc1 24%
O=C(Nc1ccccc1C(=O)Nc1cccnc1)c1ccccc1 -11.8%
O=C(O)c1ccc(N/N=C/c2ccc(C(F)(F)F)cc2)cc1 17.4%
Cc1cc(CNC(=O)Cn2cc([N+](=O)[O-])cn2)c2ccccc2n1 -28.9%
Cc1ccc(NC(=O)/C=C/c2cccc(C(F)(F)F)c2)cc1 15.4%
COC(=O)C1Cc2ccccc2CN1C(=O)CCl (stereo not drawn) 39.2%
COc1cc(/C=N/NC(=O)c2sc(N)c(C#N)c2C)ccc1O -14.2%
O=C(NCCc1ccccc1)C(=O)N/N=C/c1ccccc1C(F)(F)F -5.8%
Cc1ccc(C2C(=O)c3ccccc3C2=O)cc1 -11%
Cn1cc(Br)c(C(=O)N/N=C/c2cccc(OC3CSC3)c2)n1 0.1%
Cc1ccc2cc(NC(=O)CC(CC(=O)O)c3ccccc3)ccc2n1 (stereo not drawn) -10.4%
CN(C1=C(NC(=O)c2ccccc2)C(=O)c2ccccc2C1=O)C1CCS(=O)(=O)C1 (stereo not drawn) -26.1%
COc1ccc(-c2csc3nc(-c4cccnc4)nc(N4CCC(C(N)=O)CC4)c23)cc1OC 23.4%
c1ccc(C(c2nnnn2C2CCCC2)N2CCN(c3nc4ccccc4s3)CC2)cc1 (stereo not drawn) 8.2%
Cc1cccc(C=Nc2ccc3c4c(cccc24)CC3)c1O -17.9%
CCCCCCN(C(=O)CCl)c1ccccc1 -4.8%
O=C(CCN1C(=O)c2ccccc2C1=O)N1CCOCC1 -25.4%
O=C1/C(=C/c2ccc(O)cc2)COc2ccccc21 -6.1%
CC1=CC(=C2C(=O)c3ccccc3C2=O)C=C(C)N1C -1.3%
O=C(O)c1nc(N2CCCC2)ncc1Cl 0.1%
COc1ccc(/C=C2\CCC(C3CCCC3)C2=O)cc1Cn1nc(C)cc1C (stereo not drawn) 26.4%
Nc1ccc(-c2nc3ccc(N)cc3s2)cc1 -7.4%
